Records with an inconclusive call do not appear. Activity calls are given as the source filed them. How the source made its calls: active means hit-call score of the fitted dose curve at least 0.9, where 1 is the maximum; inconclusive means response in the unintended direction; inactive means score below 0.9.
assay: ACEA_AR_antagonist_AUC_viability: ACEA Biosciences xCELLigence Real-Time Cell Analysis on Androgen Receptor Antagonism for Viability (AID 2283776);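 further: area under impedance growth curve at 80 h after dosing as viability; hits lower the growth signal relative to DMSO meaning cytotoxicity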
Protocol: ACEA_AR_antagonist is a cell-based, single-readout assay that uses 22Rv1, a human prostate cancer cell line, with measurements taken at 80 hours after chemical dosing in a 384-well plate, although TO5 and TO6 (mc0.srcf) used a 96-well plate. Differences in plate size can be ignored given data normalization.ACEA_AR_80hr is one of two assay component(s) measured or calculated from the […] assay. It is designed to make measurements of real-time cell-growth kinetics, a form of growth reporter, as detected with electrical impedance signals by Real-Time Cell Electrode Sensor (RT-CES) technology.Data from the assay component ACEA_AR_antagonist_AUC_viability was analyzed in the positive analysis fitting direction relative to DMSO as the negative control and baseline of activity. Using a type of growth reporter, loss-of-signal activity can be used to understand changes in the viability. Furthermore, this assay endpoint can be referred to as a secondary readout, because this assay has produced multiple assay endpoints where this one serves a viability function. To generalize the intended target to other relatable targets, this assay endpoint is annotated to the cell cycle intended target family, where the subfamily is cytotoxicity.
The xCELLigence system Multi-E-Plate stations were used to measure the time-dependent response to chemicals. Each compound was tested in an eight-point, 1:4 serial dilution series starting at a maximum final concentration of 100 uM. A maximum starting concentration of 0.5% DMSO was present in the 100 uM chemical samples and was diluted along with the test article dilution series. The screen was performed in biological duplicate using two separate, 96-well, E-Plates 96 for each dilution series (n = 2). Positive controls (MG132 and testosterone) and a negative control (assay media) were tested in quadruplicate on each testing plate. Then, 0.5% and 0.125% DMSO were tested in duplicates in each plate to serve as solvent controls for the 2 highest concentrations of testing compounds: 100 uM and 25 uM. Reference compounds were tested with 8 concentrations with 1:5 serial dilutions. All screening was carried out by ACEA Biosciences, Inc. (San Diego, CA). 22Rv1 cells purchased from ATCC were maintained in media supplemented with 10% fetal bovine serum (FBS). Before screening, 22Rv1 cells were preconditioned in assay medium. Cells were then detached and seeded in E-Plates 96 in assay medium. After overnight monitoring of growth once every hour, compounds were added to […] cells and remained in the medium until the end of the experiment. Cellular responses were then recorded once every 5 min for the first 5 h, and once every hour for an additional 100 h.

Row | SMILES | outcome | AC50
1 | CC(C)(C)OOC(=O)c1ccccc1 | inactive | 
2 | COc1cc(C=O)cc2c1[C@H](COC(N)=O)[C@]1(OC(C)=O)ON2C[C@H]2[C@@H]1N2C(C)=O |  | 0.00824 µM (active)
3 | Nc1ccc([N+](=O)[O-])cc1 |  | 16.8 µM (active)
4 | OCCOCCO | inactive | 
5 | Cc1cc(N=Nc2ccccc2C)ccc1N |  | 42.2 µM (active)
6 | c1ccc(N=Nc2ccccc2)cc1 | inactive | 
7 | Clc1ccc(C(c2ccc(Cl)cc2)C(Cl)(Cl)Cl)cc1 | inactive | 
8 | Nc1ccc(Cc2ccc(N)cc2)cc1 |  | 28.1 µM (active)
9 | [O-][Cl+]O | inactive | 
10 | c1ccc2c(c1)oc1ccccc12 | inactive | 
11 | CCOC(=O)[C@]1(c2ccccc2)Oc2ccccc2[C@@H]1N |  | 65 µM (active)
12 | CNC(=O)Oc1cccc2c1OC(C)(C)C2 | inactive | 
13 | CCCCOC(=O)c1ccccc1C(=O)OCc1ccccc1 |  | 24.7 µM (active)
14 | CN(C)c1ccccc1 | inactive | 
15 | ClC1=C(Cl)C2(Cl)C3C(Cl)C=CC3C1(Cl)C2(Cl)Cl (stereo not given) |  | 22 µM (active)
16 | [Cl-].[Cl-].[Hg+2] |  | 5.66 µM (active)
17 | CS(=O)(=O)NC(=O)c1cc(Oc2ccc(C(F)(F)F)cc2Cl)ccc1[N+](=O)[O-] | inactive | 
18 | Brc1ccc(Oc2ccccc2)cc1 | inactive | 
19 | Clc1ccccc1Cl | inactive | 
20 | CCNS(=O)(=O)C(F)(F)C(F)(F)C(F)(F)C(F)(F)C(F)(F)C(F)(F)C(F)(F)C(F)(F)F | inactive | 

Row | SMILES | outcome | AC50
21 | Nc1ccc(N=Nc2ccccc2)cc1 | inactive | 
22 | C[N+](C)(C)CC1CO1 (stereo not given) | inactive | 
23 | Oc1ccc2ccc3cccc4ccc1c2c34 |  | 74.6 µM (active)
24 | OCCCBr | inactive | 
25 | Nc1ccc(Oc2ccc(N)cc2)cc1 | inactive | 
26 | O=C(Oc1ccc(Br)cc1)N1CCN2CCC1CC2 | inactive | 
27 | CN(C)C(=O)Nc1ccc(Cl)cc1 |  | 50 µM (active)
28 | Cc1ccc([N+](=O)[O-])cc1 | inactive | 
29 | CCCCCCCCOC(=O)c1ccc(C(=O)OCCCCCCCC)c(C(=O)OCCCCCCCC)c1 | inactive | 
30 | CC(C)COC(=O)c1ccccc1C(=O)OCC(C)C |  | 74.8 µM (active)
31 | CC(C)(O)c1cnn2c(-c3ccc(F)c(-c4c(F)cccc4C#N)c3)cnc2n1 |  | 51.1 µM (active)
32 | O=[N+]([O-])C(Br)(CO)CO |  | 39 µM (active)
33 | N#CC(Br)(Br)C(N)=O | inactive | 
34 | O=C1CCCO1 | inactive | 
35 | c1ccc(C2CO2)cc1 (stereo not given) | inactive | 
36 | CC(C)N(Cc1ccccc1)C(=O)C(C)(C)C | inactive | 
37 | CC(C)(C)OOC(C)(C)CCC(C)(C)OOC(C)(C)C | inactive | 
38 | N#CC(Br)Br | inactive | 
39 | CCCCC(CC)COC(=O)c1ccc(C(=O)OCC(CC)CCCC)c(C(=O)OCC(CC)CCCC)c1 (stereo not given) | inactive | 
40 | O=C(O)C1C2CCC(O2)C1C(=O)O (stereo not given) |  | 35.4 µM (active)

Reference: PubChem BioAssay (EPA / NIEHS)
